Measurements published in PubChem BioAssay (NCI).
The panel holds about 79,000 compounds, 15% with a hit somewhere; the sample as a whole holds those more often. A number with no mark means an inactive call. The source made the active and inactive calls. No stated cut-off is given here; in the data, active means growth inhibition above about 70%; inactive means the rest.

Assays:
[1] = NCI Yeast Anticancer Drug Screen. Data for the rad50 strain (AID 155);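 further: 0% = growth of vehicle-only cultures of the same strain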; settings: S. cerevisiae rad50 strain growth inhibition, stronger effect = higher value
How it was run: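 Growth of the mutant yeast was measured after compound exposure and referenced to vehicle-treated cultures.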

[2] = NCI Yeast Anticancer Drug Screen. Data for the mec2-1 strain (AID 157); settings: S. cerevisiae mec2-1 strain, stronger effect = higher value
How it was run: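 mec2-1 yeast strain, carrying an alteration in DNA damage repair or cell cycle control, was exposed to compounds; growth inhibition was measured relative to vehicle-treated controls.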

[3] = NCI Yeast Anticancer Drug Screen. Data for the sgs1 mgt1 strain (AID 161);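 further: 0% = growth of cultures given vehicle only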; settings: S. cerevisiae sgs1 mgt1 strain, stronger effect = higher value
How it was run: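 This yeast growth screen uses a strain with defined DNA-repair lesions; compound-treated growth is compared with vehicle-treated growth.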

[4] = NCI Yeast Anticancer Drug Screen. Data for the cln2 rad14 strain (AID 165);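 further: 0% = growth equal to vehicle treated cultures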; settings: S. cerevisiae cln2 rad14 strain, stronger effect = higher value
How it was run: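 Yeast carrying cln2 and rad14 alterations (cell cycle control and DNA damage repair) were exposed to compounds. Growth inhibition was measured against vehicle-treated controls.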

[5] = NCI Yeast Anticancer Drug Screen. Data for the bub3 strain (AID 167); settings: S. cerevisiae bub3 mutant strain, stronger effect = higher value
How it was run: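 Whole-cell yeast assay. The mutant strain was incubated with compounds, and growth inhibition was determined by comparison with vehicle-treated cells.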

[6] = NCI Yeast Anticancer Drug Screen. Data for the mlh1 rad18 strain (AID 175); settings: S. cerevisiae mlh1 rad18 strain growth inhibition, stronger effect = higher value
How it was run: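 Growth inhibition of the yeast strain was measured after compound exposure and expressed relative to vehicle-treated controls. The strain carries defined defects in DNA damage repair.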

[7] = at 5.0 µM (retest, dose inferred, filed as 0.5)
[8] = at 50.0 µM (retest, dose inferred, filed as 5.0)

Structure (SMILES)	growth inhibition [1, 7]	growth inhibition [1, 8]	growth inhibition ([1]; at 50.0 µM)	growth inhibition [2, 7]	growth inhibition [2, 8]	growth inhibition ([2]; at 50.0 µM)	growth inhibition [3, 7]	growth inhibition [3, 8]	growth inhibition ([3]; at 50.0 µM)	growth inhibition [4, 7]	growth inhibition [4, 8]	growth inhibition ([4]; at 50.0 µM)	growth inhibition [5, 7]	growth inhibition [5, 8]	growth inhibition ([5]; at 50.0 µM)	growth inhibition [6, 7]	growth inhibition [6, 8]	growth inhibition ([6]; at 50.0 µM)
ClCCN(CCCl)CCN1c2ccc3ccccc3c2Sc2ccc3ccccc3c21	-3%	2%	32.7%	0%	37%	16.5%	-13%	61%	85% (active)	2%	1%	-19.2%	1%	79% (active)	20.8%	-1%	53%	67.9%
CCCCCCCCCCCCCCCCOC[C@@H](COC(c1ccccc1)(c1ccccc1)c1ccccc1)O[P+](=S)OC (some centres not stated)	31%	67%	62.4%	20%	39%	85.8% (active)	18%	55%	86.5% (active)	36%	29%	77.6% (active)	43%	58%	82.4% (active)	22%	32%	91.1% (active)
CN(C)C(=S)[S][Hg][c]1ccccc1	64%	87% (active)	91.3% (active)	69%	75% (active)	93.4% (active)	101% (active)	99% (active)	93.7% (active)	54%	99% (active)	92.8% (active)	101% (active)	100% (active)	92.1% (active)	52%	70% (active)	91.5% (active)
O=C(CBr)NC1CCCCC1	1%	93% (active)	81% (active)	4%	94% (active)	90.6% (active)	4%	93% (active)	82.8% (active)	2%	91% (active)	60%	6%	94% (active)	85.2% (active)	-2%	96% (active)	93% (active)
O=C(Cc1c2ccccc2cc2c1ccc1ccccc12)N(CCCl)CCCl	61%	94% (active)	98.8% (active)	15%	97% (active)	99.3% (active)	80% (active)	98% (active)	99.2% (active)	5%	95% (active)	94.3% (active)	17%	97% (active)	98.3% (active)	42%	96% (active)	99% (active)
COc1ccc(/C=C\[N+](=O)[O-])cc1OC	47%	97% (active)	99.4% (active)	27%	99% (active)	99.7% (active)	25%	99% (active)	99.7% (active)	12%	99% (active)	99% (active)	14%	99% (active)	99.3% (active)	28%	99% (active)	99.5% (active)
CN1CCOC12CCC1(C)C(CCC3C4CCC(O)C4(C)CCC31)C2 (configuration not stated)	-11%	-5%	77.5% (active)	-14%	-8%	5.8%	-7%	9%	58%	1%	8%	-6.75%	-22%	-9%	4.75%	-12%	-12%	71.8% (active)
[Cl][Hg][c]1ccc(Cl)s1	99% (active)	99% (active)	99.2% (active)	100% (active)	99% (active)	99.2% (active)	100% (active)	100% (active)	99% (active)	99% (active)	99% (active)	99% (active)	100% (active)	100% (active)	99.3% (active)	99% (active)	99% (active)	98.6% (active)
CN1CCN(c2ccc3nc(-c4ccc5nc(CCCc6ccc(N(CCCl)CCCl)cc6)[nH]c5c4)[nH]c3c2)CC1	98% (active)	98% (active)	90.5% (active)	99% (active)	99% (active)	90.8% (active)	100% (active)	99% (active)	92.2% (active)	97% (active)	99% (active)	91% (active)	99% (active)	99% (active)	91.7% (active)	98% (active)	98% (active)	89.5% (active)
Sc1ccccc1.[Ag]	27%	97% (active)	98.5% (active)	58%	99% (active)	98.8% (active)	49%	98% (active)	99% (active)	20%	97% (active)	98.1% (active)	56%	97% (active)	97.9% (active)	49%	97% (active)	98.3% (active)
CC(=O)O[C@H]1C(=O)O[C@@H]2C[C@H]3C(C)=CC(=O)[C@@H](O)[C@]3(C)[C@H]3[C@@]4(O)OC[C@]32[C@@H]1[C@@H](C)[C@H]4O	21%	86% (active)	81% (active)	31%	78% (active)	51.2%	17%	82% (active)	59.6%	36%	90% (active)	74.2% (active)	1%	74% (active)	60.4%	20%	93% (active)	83.9% (active)
[O-][n+]1onc2c1-c1nonc1CC2	21%	9%	-33.5%	-16%	-6%	5.65%	4%	22%	-10.3%	8%	21%	16%	6%	19%	-3.95%	-2%	11%	1.15%
OC1CC([CH2][Hg][I])OC([CH2][Hg][I])C1 (configuration not stated)	99% (active)	98% (active)	92.8% (active)	100% (active)	99% (active)	97.3% (active)	99% (active)	99% (active)	96.5% (active)	99% (active)	99% (active)	97.2% (active)	99% (active)	99% (active)	98.5% (active)	99% (active)	99% (active)	86.2% (active)
O=C(CBr)OC1CCCCC1	73% (active)	97% (active)	91% (active)	41%	98% (active)	69.4%	55%	98% (active)	87.4% (active)	24%	80% (active)	10.9%	60%	97% (active)	75.8% (active)	69%	98% (active)	90.4% (active)
O=C(c1ccccc1)c1c(CC(O)c2cccnc2)n(C(=O)c2ccccc2)c2ccccc12 (configuration not stated)	6%	96% (active)	91% (active)	3%	96% (active)	89.2% (active)	13%	97% (active)	90.7% (active)	19%	96% (active)	56.5%	-5%	97% (active)	87.9% (active)	2%	94% (active)	91% (active)
S=C=NC/C(Cl)=C/Cl	43%	48%	71.9% (active)	49%	45%	53.5%	14%	89% (active)	72.5% (active)	56%	71% (active)	56.9%	35%	91% (active)	69.2%	38%	46%	70.5% (active)
COC1CC(C)C(OC)C2=CC(=O)C=C(NC(=O)/C(C)=C/C=C\C(C)C(OC(N)=O)/C(C)=C\C(C)C1OC)C2=O (configuration not stated)	93% (active)	98% (active)	91.5% (active)	97% (active)	99% (active)	93% (active)	97% (active)	99% (active)	92.5% (active)	89% (active)	97% (active)	91.2% (active)	97% (active)	99% (active)	91.1% (active)	97% (active)	98% (active)	91.4% (active)
C[N+](C)(C)CC1Cc2ccccc2C1=O (configuration not stated)	25%	98% (active)	90% (active)	20%	99% (active)	93.2% (active)	14%	99% (active)	92% (active)	10%	85% (active)	90.5% (active)	32%	99% (active)	91.5% (active)	26%	99% (active)	92.5% (active)
C(#C[PH+](c1ccccc1)c1ccccc1)c1ccccc1.C(#C[PH+](c1ccccc1)c1ccccc1)c1ccccc1.C(#C[PH+](c1ccccc1)c1ccccc1)c1ccccc1.[C-]#[O+].[C-]#[O+].[C-]#[O+].[Cr]	29%	35%	83.2% (active)	31%	27%	87% (active)	14%	17%	86.8% (active)	31%	39%	84.5% (active)	44%	39%	88.2% (active)	0%	37%	82.5% (active)
